± gives the standard deviation of the averaged measurements.
Test system: PC9
Test: area under confluence curve of osimertinib + compound combination regimen (DTP regrowth); compare to osimertinib-only DTP control AUC of the same experiment (AUC (confluence x time, arbitrary))
Description: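 compare to osimertinib-only DTP control AUC of the same experiment; Long-term drug-tolerant persister (DTP) screen in EGFR-mutant NSCLC cell lines in 48-well plates. The test compound was given at one fixed dose with osimertinib, either upfront (from day 0 to the DTP stage at 10-21 days, then drug-free medium) or sequentially (osimertinib alone to the DTP stage, then the test compound). IncuCyte confluence was tracked until osimertinib-only controls regrew, and AUC was computed in Prism. AUC scale depends on experiment duration, so each row carries the same-experiment osimertinib-only DTP and DMSO control AUCs; combination activity = control minus combo AUC. Osimertinib dose not stated.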

[1] = test compound dose 1000 nM, dosing schedule: sequential, osimertinib-only DTP control AUC in same experiment: 15001, DMSO control AUC in same experiment: 22064
[2] = test compound dose 1000 nM, dosing schedule: sequential, osimertinib-only DTP control AUC in same experiment: 15044, DMSO control AUC in same experiment: 30604
[3] = test compound dose 1000 nM, dosing schedule: upfront, osimertinib-only DTP control AUC in same experiment: 20672, DMSO control AUC in same experiment: 30604
[4] = test compound dose 1000 nM, dosing schedule: upfront, osimertinib-only DTP control AUC in same experiment: 24924, DMSO control AUC in same experiment: 22064

## CC(=O)Nc1cccc(-n2c(=O)n(C3CC3)c(=O)c3c(Nc4ccc(I)cc4F)n(C)c(=O)c(C)c32)c1 [Trametinib] + C=CC(=O)Nc1cc(Nc2nccc(-c3cn(C)c4ccccc34)n2)c(OC)cc1N(C)CCN(C)C [osimertinib]
Test compound dose 10 nM, dosing schedule: sequential, osimertinib-only DTP control AUC in same experiment: 14554, DMSO control AUC in same experiment: 49189
  area under confluence curve: 10400
Test compound dose 10 nM, dosing schedule: sequential, osimertinib-only DTP control AUC in same experiment: 14708, DMSO control AUC in same experiment: 21341
  area under confluence curve: 3390
Test compound dose 10 nM, dosing schedule: upfront, osimertinib-only DTP control AUC in same experiment: 21313, DMSO control AUC in same experiment: 21341
  area under confluence curve: 6970
Test compound dose 10 nM, dosing schedule: upfront, osimertinib-only DTP control AUC in same experiment: 24473, DMSO control AUC in same experiment: 49189
  area under confluence curve: 9410

## CN(C)CCCOc1ccc(-c2ccc3ncc4c(c3c2)n(C2CCOCC2)c(=O)n4C)cn1 + C=CC(=O)Nc1cc(Nc2nccc(-c3cn(C)c4ccccc34)n2)c(OC)cc1N(C)CCN(C)C [osimertinib]
Test compound dose 300 nM, dosing schedule: sequential, osimertinib-only DTP control AUC in same experiment: 7760, DMSO control AUC in same experiment: 29563
  area under confluence curve: 4600
Test compound dose 300 nM, dosing schedule: sequential, osimertinib-only DTP control AUC in same experiment: 15001, DMSO control AUC in same experiment: 22064
  area under confluence curve: 14800
Test compound dose 300 nM, dosing schedule: sequential, osimertinib-only DTP control AUC in same experiment: 15044, DMSO control AUC in same experiment: 30604
  area under confluence curve: 3980
Test compound dose 300 nM, dosing schedule: upfront, osimertinib-only DTP control AUC in same experiment: 11798, DMSO control AUC in same experiment: 29563
  area under confluence curve: 5590
Test compound dose 300 nM, dosing schedule: upfront, osimertinib-only DTP control AUC in same experiment: 20672, DMSO control AUC in same experiment: 30604
  area under confluence curve: 5990
Test compound dose 300 nM, dosing schedule: upfront, osimertinib-only DTP control AUC in same experiment: 24924, DMSO control AUC in same experiment: 22064
  area under confluence curve: 22400

## Nc1nc(Nc2ccc3c(c2)CCC(N2CCCC2)CC3)nn1-c1cc2c(nn1)-c1ccccc1CCC2 (stereo unspecified) + C=CC(=O)Nc1cc(Nc2nccc(-c3cn(C)c4ccccc34)n2)c(OC)cc1N(C)CCN(C)C [osimertinib]
Test compound dose 300 nM, dosing schedule: sequential, osimertinib-only DTP control AUC in same experiment: 11273, DMSO control AUC in same experiment: 20197
  area under confluence curve: 6530
Test compound dose 300 nM, dosing schedule: sequential, osimertinib-only DTP control AUC in same experiment: 29087, DMSO control AUC in same experiment: 30008
  area under confluence curve: 12100
Test compound dose 300 nM, dosing schedule: upfront, osimertinib-only DTP control AUC in same experiment: 13449, DMSO control AUC in same experiment: 20197
  area under confluence curve: 7530
Test compound dose 300 nM, dosing schedule: upfront, osimertinib-only DTP control AUC in same experiment: 34430, DMSO control AUC in same experiment: 30008
  area under confluence curve: 11700

## CS(=O)(=O)N1CCN(Cc2cc3nc(-c4cccc5[nH]ncc45)nc(N4CCOCC4)c3s2)CC1 + C=CC(=O)Nc1cc(Nc2nccc(-c3cn(C)c4ccccc34)n2)c(OC)cc1N(C)CCN(C)C [osimertinib]
Test compound dose 1000 nM, dosing schedule: sequential, osimertinib-only DTP control AUC in same experiment: 1963, DMSO control AUC in same experiment: 30580
  area under confluence curve: 1580 ± 160
Test compound dose 1000 nM, dosing schedule: upfront, osimertinib-only DTP control AUC in same experiment: 8618, DMSO control AUC in same experiment: 30580
  area under confluence curve: 4540 ± 320

## Cc1nc(N2CCC3(CC2)CO[C@@H](C)[C@H]3N)c(CO)nc1-c1cccc(Cl)c1Cl + C=CC(=O)Nc1cc(Nc2nccc(-c3cn(C)c4ccccc34)n2)c(OC)cc1N(C)CCN(C)C [osimertinib]
Test compound dose 1000 nM, dosing schedule: sequential, osimertinib-only DTP control AUC in same experiment: 10671, DMSO control AUC in same experiment: 21678
  area under confluence curve: 9600
Test compound dose 1000 nM, dosing schedule: sequential, osimertinib-only DTP control AUC in same experiment: 13130, DMSO control AUC in same experiment: 20567
  area under confluence curve: 7660
Test compound dose 1000 nM, dosing schedule: upfront, osimertinib-only DTP control AUC in same experiment: 18577, DMSO control AUC in same experiment: 20567
  area under confluence curve: 13500
Test compound dose 1000 nM, dosing schedule: upfront, osimertinib-only DTP control AUC in same experiment: 19512, DMSO control AUC in same experiment: 21678
  area under confluence curve: 10500

## O=C([C@@H](Cc1cccc(C(F)(F)F)c1)NS(=O)(=O)c1cc(F)c2c(c1)CCNC2)N1CCCC1 + C=CC(=O)Nc1cc(Nc2nccc(-c3cn(C)c4ccccc34)n2)c(OC)cc1N(C)CCN(C)C [osimertinib]
Test compound dose 1000 nM, dosing schedule: sequential, osimertinib-only DTP control AUC in same experiment: 10968, DMSO control AUC in same experiment: 21594
  area under confluence curve: 10000
Test compound dose 1000 nM, dosing schedule: upfront, osimertinib-only DTP control AUC in same experiment: 17834, DMSO control AUC in same experiment: 21594
  area under confluence curve: 13600

## Cc1cc(Nc2ncnc3ccc(NC4=NC(C)(C)CO4)cc23)ccc1Oc1ccn2ncnc2c1 [Tucatinib] + C=CC(=O)Nc1cc(Nc2nccc(-c3cn(C)c4ccccc34)n2)c(OC)cc1N(C)CCN(C)C [osimertinib]
Test compound dose 1000 nM, dosing schedule: sequential, osimertinib-only DTP control AUC in same experiment: 13992, DMSO control AUC in same experiment: 30002
  area under confluence curve: 11100
Test compound dose 1000 nM, dosing schedule: sequential, osimertinib-only DTP control AUC in same experiment: 16279, DMSO control AUC in same experiment: 29345
  area under confluence curve: 17500
Test compound dose 1000 nM, dosing schedule: upfront, osimertinib-only DTP control AUC in same experiment: 19769, DMSO control AUC in same experiment: 29345
  area under confluence curve: 18600
Test compound dose 1000 nM, dosing schedule: upfront, osimertinib-only DTP control AUC in same experiment: 22377, DMSO control AUC in same experiment: 30002
  area under confluence curve: 17200

## O=C(c1cc(Cc2n[nH]c(=O)c3ccccc23)ccc1F)N1CCN(C(=O)C2CC2)CC1 [Olaparib] + C=CC(=O)Nc1cc(Nc2nccc(-c3cn(C)c4ccccc34)n2)c(OC)cc1N(C)CCN(C)C [osimertinib]
[1]
  area under confluence curve: 7460
[2]
  area under confluence curve: 12600
[3]
  area under confluence curve: 16600
[4]
  area under confluence curve: 18600

## C[C@@H]1COCCN1c1cc(C2([S@](C)(=N)=O)CC2)nc(-c2cc[nH]c3nccc2-3)n1 + C=CC(=O)Nc1cc(Nc2nccc(-c3cn(C)c4ccccc34)n2)c(OC)cc1N(C)CCN(C)C [osimertinib]
[1]
  area under confluence curve: 14300
[2]
  area under confluence curve: 12300
[3]
  area under confluence curve: 15900
[4]
  area under confluence curve: 16500

## Cc1cc2ncnn2cc1Nc1ncc2c(n1)n(C1CCOCC1)c(=O)n2C + C=CC(=O)Nc1cc(Nc2nccc(-c3cn(C)c4ccccc34)n2)c(OC)cc1N(C)CCN(C)C [osimertinib]
[2]
  area under confluence curve: 10500
[3]
  area under confluence curve: 12700

Source: the supplement of paper PMC9794691
